Source: PubChem (several laboratories)
In the library only some 1.3% were active in any assay of this set; here they are far more common.
NCOA1 inh – SRC1 coactivator transcriptional activity inhibitors, primary screen, cell-based, luminescence | HEK293 GAL4-SRC1 luciferase reporter | inhibition, % at 3.6 µM | 360,000 compounds, 0.12% hits;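 active means inhibition above the campaign mean plus 3 SD, with each screening campaign given its own cutoff, cut at about 60% in these data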;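 further: 0% = DMSO treated cells and 100% = gossypol at 36 µM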
SRC2 inh – inhibition of GAL4-SRC2 driven luciferase reporter, primary screen, SRC2 inhibitor project, cell-based, luminescence; HEK293 GAL4-SRC2 luciferase reporter; inhibition, % at 9 µM; 370,000 compounds, 0.17% hits; AID 651957, 2012;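 active means inhibition above the mean inhibition of all tested compounds plus 3 SD, set per campaign, cut at about 52% in these data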;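 further: 0% = DMSO treated cells and 100% = cells given Gossypol at 36 µM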
NR5A2 inv ag – LRH-1 (NR5A2) inverse agonists, primary screen, cell-based, luminescence, HEK293T, StAR-luciferase reporter | Nuclear receptor subfamily 5 group A member 2 (Homo sapiens), O00482 | LRH-1 transfected, 24 h | inhibition, % at 3.6 µM | 360,000 compounds, 0.13% hits | AID 602396, 2012;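 active means inhibition above the mean inhibition of all tested compounds plus 3 SD, cut at about 73% in these data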;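 further: 0% = DMSO wells and 100% = reporter-only cells lacking LRH-1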
Gli-Sufu block – Gli-Sufu pathway antagonists, primary screen, luciferase luminescence, Sufu-KO-LIGHT cells, uHTS; Sufu-KO-LIGHT fibroblasts, Gli luciferase reporter luminescence; inhibition, % at 5 µM; 340,000 compounds, 0.74% hits; AID 588413, 2011;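 active means inhibition above about 55%, limit read from the data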;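 further: 0% = DMSO-treated cells and 100% = wells with medium but no cells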
SRC3 inh – SRC3 coactivator transcriptional activity inhibitors, primary screen, cell-based, luminescence; AID 588352, 2011; inhibition, % at 3.6 µM; 360,000 compounds, 0.17% hits; HEK293 GAL4-SRC3 luciferase reporter;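 active means inhibition above a per-campaign cutoff, the mean of all compounds plus 3 SD, cut at about 60% in these data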;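 further: 0% = DMSO-treated cells and 100% = gossypol-treated cells at 36 µM; higher means less SRC3-driven luciferase light from the GAL4 reporter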
COUP-TFII inh – NR2F2 transcriptional activity inhibitors, primary screen, cell-based, luciferase reporter, HEK293T, luminescence. COUP transcription factor 2 (Homo sapiens), P24468. HEK293T NGFI-A luciferase reporter. inhibition, % at 8.6 µM. 370,000 compounds, 0.7% hits;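 active means inhibition above a per-plate cutoff, mean inhibition of test wells between control levels plus 3 SD, cut at about 38% in these data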;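 further: cells cotransfected with COUP-TFII expression vector driving the NGFI-A reporter; 0% = median of COUP-TF2 test wells and 100% = reporter-only cells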
Gli antag conf – Gli-SUFU pathway antagonists, confirmation, single concentration, luciferase luminescence, Sufu-KO-LIGHT cells; 2,500 compounds, 40% hits; AID 602428, 2012; Gli luciferase reporter; inhibition, % at 5 µM; shares compounds with Gli-Sufu block;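 active means mean inhibition at 5 µM reaching about 45%, limit read from the data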;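 further: plate controls were DMSO-treated cells for no effect and wells lacking cells for full effect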
SufuKO cytotox – cytotoxicity in Sufu-KO-LIGHT cells, confirmation, cytotoxicity control for Gli-SUFU antagonist project, cell-based, ATP luminescence, single concentration; cytotoxicity, % at 5 µM; shares compounds with Gli-Sufu block; 2,500 compounds, 32% hits;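 active means mean cytotoxicity at 5 µM above about 25%, limit read from the data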;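 further: cells exposed to compound overnight for roughly 16 to 18 hours; plate controls were DMSO wells with cells for no effect and medium without cells for full effect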
Wnt3a counter – Wnt3a reporter signal inhibition, confirmation, counter-screen for Gli-SUFU antagonist project, Wnt-LIGHT cells, luminescence, single concentration | AID 651995, 2013 | shares compounds with Gli-Sufu block | inhibition, % at 6.25 µM | Wnt3a-driven luciferase reporter | 2,500 compounds, 20% hits;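 active means mean inhibition above about 25%, limit read from the data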
Starred values were filed as active, the others as inactive; · = no result shown.

SMILES	NCOA1 inh	SRC2 inh	NR5A2 inv ag	Gli-Sufu block	SRC3 inh	COUP-TFII inh	Gli antag conf	SufuKO cytotox	Wnt3a counter
CC(=O)c1cnc(N2CCCCC2)nc1C	-30	-7	-10	56*	-10	-12	5	29*	0
CCCCn1c(SCc2c(C)noc2C)nc2cc(S(N)(=O)=O)ccc21	-5	-72	35	51	19	-66	62*	1	-13
CCc1ccc(-n2cc(-c3ccc(F)cc3)[n+]3c2SCCC3)cc1	27	1	45	86*	35	35	90*	45*	33*
Cc1ccc(CNC(=O)O[C@H]2CC[C@@]34CCCN3C(=O)CCC[C@H]4C2)cc1	·	·	·	·	·	-19	·	·	·
O=C1CSc2ccc(C(=O)N3CCCC(C(=O)N4CCCC4)C3)cc2N1 (stereo unspecified)	·	1	·	·	·	-2	·	·	·
CCCCCCCCN1CCS(=O)(=O)N(Cc2ccc(F)cc2)C(C(=O)OC)C1 (stereo unspecified)	·	22	·	·	·	13	·	·	·
COc1cc(CCNC(=O)c2ccccc2NC(=O)C2=C(C)OCCS2)cc(OC)c1OC	6	-5	15	99*	8	18	18	-1	12
CC(=O)Nc1ccc(NC(=O)c2csc([C@H]3C[C@H](O)[C@@H](CO)O3)n2)cc1	5	-13	1	·	6	9	·	·	·
Cc1nc2ccccn2c1-c1csc(Nc2cccc(O)c2)n1	11	18	31	7	15	9	·	·	·
CC(C)N(C(=S)Nc1cccc(S(=O)(=O)N(C)C)c1)c1ccccc1	-10	-9	7	55	27	5	12	1	-27
CCn1c(=NC(=O)CCS(=O)(=O)c2ccccc2)sc2cccc(OC)c21	11	9	45	70*	16	14	71*	28*	17
CCCC(=O)NC(c1ccc(C(C)C)cc1)c1ccc2cccnc2c1O (stereo unspecified)	-9	32	35	·	54	-4	·	·	·
COCCN(Cc1cn(C)nc1-c1ccc(Oc2ccccc2)cc1)C(C)C	1	-12	9	57*	-2	13	17	15	-61
C[C@@H]1OC(c2ccccc2)N(C)[C@H]2C[C@H]3c4[nH]c5cccc(-c6ccccc6)c5c4CCN3C[C@@H]12 (stereo partly specified)	·	4	·	·	·	5	·	·	·
Cc1ccc(CN2CCC(CNC(=O)Nc3ccccc3F)CC2)cc1	15	-10	4	50	6	9	31	9	-9
c1ccc(-c2cn(-c3ccccc3)c3[n+]2CCCS3)cc1	-11	6	2	68*	16	4	69*	33*	33*
O=c1c(-c2ccc(Oc3ccccc3)cc2)[n+]([O-])c2ccccc2n1OCc1ccccn1	-15	6	-13	95*	-2	-2	15	4	-1
OCC(CCc1c[nH]c2ccccc12)c1c[nH]c2ccccc12 (stereo unspecified)	·	2	·	·	·	-10	·	·	·
O=C(NC1CCCC1)c1cc(COc2ccc3ncccc3c2)on1	24	·	36	54	37	·	63*	24	21
CCC[C@H]1[C@@H](NC(=O)c2ccc(Cl)c(C(F)(F)F)c2)CC[C@@]23CCCN2C(=O)CCC[C@@H]13	·	·	·	·	·	14	·	·	·
Cc1ccc(C)c(NC(=O)NC2CCCCCCC2)c1	5	-19	-7	-8	13	4	·	·	·
COC(=O)[C@@]12CCCCN1[C@H](c1ccc(-c3ccccc3)cc1)[C@@H]1C(=O)N(C)C(=O)[C@@H]12	-2	17	-9	83*	-32	-8	26	1	25*
CCN(C[C@@H]1[C@@H](c2ccccc2)[C@H](CO)N1S(C)(=O)=O)C(=O)C1CCC1	·	-17	·	·	·	12	·	·	·
Cn1c(=O)cc(OCCCC(=O)NCc2ccccn2)c2ccccc21	15	-35	25	2	3	-36	·	·	·
Cc1ccc2c(c1)NCC(C(=O)NC1CCCCC1)O2 (stereo unspecified)	0	·	-9	52	3	·	9	-4	-4
SMILES	NCOA1 inh	SRC2 inh	NR5A2 inv ag	Gli-Sufu block	SRC3 inh	COUP-TFII inh	Gli antag conf	SufuKO cytotox	Wnt3a counter
COc1ccc(OCCC(=O)NCCN2CCOCC2)cc1	-1	-15	8	55	-13	5	21	16	-16
Cc1ccc(N/C(N)=N/c2nc(CSc3nnc(C)s3)cc(=O)[nH]2)c(C)c1	-1	-2	2	52	20	0	57*	56*	-28
CCN1C(=NCCCOC(C)C)N[C@@H](CCc2ccccc2)[C@H](C(=O)NCCCOC(C)C)[C@H]1C	0	16	15	56*	6	-10	57*	30*	-23
CC(=O)OCC(=O)Nc1ccc([N+](=O)[O-])cc1Cl	5	0	2	-3	-17	-4	·	·	·
Fc1ccc(Cn2nnnc2CN2CCN(C3CCCC3)CC2)cc1	0	8	11	93*	-37	6	18	-11	0
COC(=O)[C@]12C[C@H](CC(=O)N3CCSCC3)C(=O)N(CCc3ccc(OC)c(OC)c3)C1=C[C@H](C1CCCC1)O[C@@H]2C	·	4	·	·	·	12	·	·	·
COC(=O)[C@]12C[C@H](CC(=O)NCc3ccccc3)C(=O)N(Cc3ccco3)C1=C[C@H](C(C)(C)C)O[C@@H]2C	·	-3	·	·	·	6	·	·	·
CC(C)(C)c1ccc(CN2C3=NCCCN3c3ccccc32)cc1	23	15	9	69*	26	8	60*	25	15
O=C(CCNC(=O)N1CC(=O)Nc2ccccc21)NCCc1cccc(F)c1	1	4	4	50	10	15	18	2	-6
O=[N+]([O-])c1ccc(N2CCCCC2)s1	-10	-29	13	-4	2	-14	·	·	·
O=C(Nc1ccccc1)c1cccc(C(=O)Nc2ccccc2)n1	2	27	16	32	-1	3	·	·	·
N#CCSc1nnc(-c2ccc(S(=O)(=O)N3CCOCC3)cc2)n1CC1CCCO1 (stereo unspecified)	-11	-20	-26	94*	-3	1	30	2	10
CCN(CC)S(=O)(=O)c1cccc(NC(=O)/C=C/c2cccc([N+](=O)[O-])c2)c1	18	10	37	51	13	10	23	14	-45
COCCN(C(=O)COC(=O)C1CCC(C(C)(C)C)CC1)c1c(N)n(Cc2ccccc2)c(=O)[nH]c1=O (stereo unspecified)	-10	5	-11	72*	10	17	81*	28*	8
